From the antibiotic and cytotoxicity screens of Wong et al. (2023) come the findings set out here.

The campaign covered roughly 39,000 compounds. About 3,300 (8.5%) were called active. The sample holds actives, similar compounds and a random draw of the others, so the mix is not that of the screen.

The test concerns HepG2. The test is described as follows: cytotoxicity call (relative viability < 0.9). As to conditions: 10 µM.
Consider `c1ccc([C@@H]2CCC[C@H](c3ccccc3)S2)cc1`, for which the cytotoxicity call is “inactive”.

Take `C[C@@H]1CN([C@H](C)CO)C(=O)Cc2cc(NC(=O)c3ccncc3)ccc2O[C@@H]1CN(C)Cc1ccncc1`: the cytotoxicity call was “inactive”.

Regarding `C[C@H](CO)N1C[C@H](C)[C@H](CN(C)C(=O)Nc2ccc(C(F)(F)F)cc2)OCCCC[C@H](C)Oc2ccc(NS(=O)(=O)c3ccc(F)cc3)cc2C1=O`, the cytotoxicity call is “inactive”.

On to `Cc1ccc2ncccc2c1`, for which the cytotoxicity call was “inactive”.

As to `O=C(CCCCCNC(=O)OCc1ccc(CO[C@@H]2C[C@H](C3CCCCC3)C=C(C(=O)N3CCN(Cc4ccccc4)CC3)O2)cc1)NO`, the cytotoxicity call was “inactive”.

`O=C1[N-]C(=O)C(c2ccccc2)(c2ccccc2)N1.[Na+]`: the cytotoxicity call is “inactive”.

On to `NC(=O)NS(=O)(=O)c1ccc(N)cc1`, for which the cytotoxicity call is “inactive”.

With `Cn1nc(CNc2ncccn2)c2c1CNCC2`, the cytotoxicity call was “inactive”.

As for `COc1ccc2c(c1)OCC(Cc1ccc(O)c(OC)c1)C2=O` (centres undefined), the cytotoxicity call is “inactive”.

On to `C[C@@H]1CN([C@@H](C)CO)C(=O)Cc2cc(NC(=O)Nc3ccc4c(c3)OCO4)ccc2O[C@H]1CN(C)Cc1ccc(Cl)c(Cl)c1`, for which the cytotoxicity call is “active”.

On to `O=C(CCCCCCC(=O)Nc1ccc([C@H]2O[C@H](CSc3nc(-c4ccccc4)c(-c4ccccc4)o3)C[C@H](c3ccc(NC(=O)CCCCCCC(=O)NO)cc3)O2)cc1)NO`, for which the cytotoxicity call is “inactive”.

As for `COc1ccc(S(=O)(=O)Nc2ccc3c(c2)CC(=O)N([C@H](C)CO)C[C@H](C)[C@@H](CN(C)Cc2ccc(Cl)c(Cl)c2)O3)cc1`, the cytotoxicity call was “inactive”.

As to `CC[C@@]1(O)C[C@H](O[C@H]2C[C@H](N(C)C)[C@H](O[C@H]3C[C@H](O)[C@H](O[C@H]4CCC(=O)[C@H](C)O4)[C@H](C)O3)[C@H](C)O2)c2c(cc3c(c2O)C(=O)c2c(O)cccc2C3=O)[C@H]1C(=O)OC`, the cytotoxicity call is “active”.

Take `C[C@@H]1CCCCO[C@@H](CN(C)S(=O)(=O)c2ccccc2)[C@H](C)CN([C@H](C)CO)C(=O)c2cc(NS(=O)(=O)c3ccc(Cl)cc3)ccc2O1`: the cytotoxicity call was “inactive”.

For the molecule `C[C@H]1CN([C@@H](C)CO)C(=O)c2cccc(NC(=O)c3ccncc3)c2O[C@H]1CN(C)Cc1ccncc1`, the cytotoxicity call is “inactive”.

On to `COc1ccc2c3c([nH]c2c1)[C@@H](CO)N(C[C@]13CCN(CC1)Cc1cc(on1)-c1ccccc1)C(=O)Nc1ccc(cc1)F`, for which the cytotoxicity call was “inactive”.

As to `C[C@@H]1CN([C@H](C)CO)C(=O)Cc2cc(NC(=O)Nc3cccc4ccccc34)ccc2O[C@H]1CN(C)C(=O)Nc1ccc(C(F)(F)F)cc1`, the cytotoxicity call is “inactive”.

Regarding `COC(=O)C1=CC(CCCO)=C[C@@H](c2ccc(CN3CCCC3)cc2)N(Cc2sc3ccccc3c2Cl)C=C1C(=O)OC`, the cytotoxicity call was “inactive”.

Regarding `COc1ccc(CN(C)C[C@H]2OCCCC[C@@H](C)Oc3ccc(NS(=O)(=O)c4ccc(Cl)cc4)cc3C(=O)N([C@@H](C)CO)C[C@@H]2C)cc1`, the cytotoxicity call was “inactive”.

For `C[C@@H]1CCCCO[C@H](CN(C)C(=O)Nc2cccc3ccccc23)[C@@H](C)CN([C@H](C)CO)C(=O)c2cc(NS(=O)(=O)c3ccc(F)cc3)ccc2O1`, the cytotoxicity call was “active”.

Take `NNC(=O)c1ccncc1`: the cytotoxicity call was “inactive”.

On to `CC(C)Oc1ccccc1OCc1cnnn1CC(=O)NS(=O)(=O)c1ccccc1OC(F)(F)F`, for which the cytotoxicity call was “inactive”.

Regarding `Cc1noc(C)c1NC(=O)Nc1ccc2c(c1)C(=O)N([C@@H](C)CO)C[C@H](C)[C@H](CN(C)CC1CCCCC1)OCCCC[C@@H](C)O2`, the cytotoxicity call is “inactive”.

As to `CC(C)(C)C(=O)OCOP(=O)(COCCn1cnc2c(N)ncnc21)OCOC(=O)C(C)(C)C` [listing 1 of 2 here], the cytotoxicity call is “active”.

In the case of `Cc1ccc(-c2ncns2)cc1`, the cytotoxicity call was “inactive”.

Consider `Cc1cc(C(=O)Nc2cccc3c2O[C@H](CN(C)Cc2ccc(C(=O)O)cc2)[C@H](C)CN([C@H](C)CO)C3=O)n(C)n1`, for which the cytotoxicity call is “inactive”.

As to `O=C1/C(=C/c2cn(-c3ccccc3)nc2-c2ccc(OCc3ccc(Cl)cc3)cc2)SC(=S)N1CCS(=O)(=O)O`, the cytotoxicity call is “inactive”.

On to `C[C@@H]1CN([C@H](C)CO)S(=O)(=O)c2ccc(C#C[C@@H](C)O)cc2O[C@@H]1CN(C)C(=O)C1CCCCC1`, for which the cytotoxicity call is “inactive”.

Consider `C[C@H](CO)N1C[C@H](C)[C@H](CN(C)S(=O)(=O)c2ccc(Cl)cc2)OCCCC[C@H](C)Oc2ccc(NC(=O)NC3CCCCC3)cc2C1=O`, for which the cytotoxicity call is “inactive”.

In the case of `CO[C@H]1CN(C)C(=O)c2ccc(NC(=O)C3CC3)cc2OC[C@H](C)N(C(=O)Cc2ccccn2)C[C@@H]1C`, the cytotoxicity call is “inactive”.

Regarding `C[C@@H]1CN([C@@H](C)CO)C(=O)Cc2cc(NC(=O)CCN3CCOCC3)ccc2O[C@@H]1CN(C)S(=O)(=O)c1cccs1`, the cytotoxicity call was “inactive”.

`C[C@@H]1CCCCO[C@H](CN(C)Cc2ccc(C(=O)Nc3ccccc3N)cc2)[C@@H](C)CN([C@@H](C)CO)C(=O)c2cc(N(C)C)ccc2O1`: the cytotoxicity call is “inactive”.

Turning to `COc1ccc2c3c([nH]c2c1)[C@@H](CO)N(C[C@]13CCN(CC1)C(=O)c1ccccc1F)C(=O)Nc1ccc(cc1)F`, the cytotoxicity call is “inactive”.

`O=C(C[C@@H]1CC[C@@H]2[C@H](COC[C@@H](O)CN2C(=O)Nc2ccc(Cl)cc2)O1)NC1Cc2ccccc2C1`: the cytotoxicity call is “active”.

`C[C@]12C[C@@H]3C[C@](C)(C1)C[C@@](N)(C3)C2`: the cytotoxicity call is “inactive”.

Take `CCOC(=O)c1cc2c(c(-c3cccc(Br)c3)n1)[C@@H](CCO[Si](C)(C)C(C)(C)C)N([S@](=O)C(C)(C)C)C2`: the cytotoxicity call is “inactive”.

Regarding `COc1ccc(CN(C)C[C@H]2Oc3ccc(NC(=O)CCCCCC(=O)Nc4ccccc4N)cc3CC(=O)N([C@@H](C)CO)C[C@@H]2C)cc1`, the cytotoxicity call was “inactive”.

On to `C[C@H]1CN([C@@H](C)CO)C(=O)c2cccc(NC(=O)c3ccc(-c4nccs4)cc3)c2O[C@H]1CN(C)Cc1ccc(-c2ccccc2)cc1`, for which the cytotoxicity call is “inactive”.

Regarding `C[C@@H]1CN([C@@H](C)CO)C(=O)Cc2cc(NC(=O)Nc3ccc(C(F)(F)F)cc3)ccc2O[C@H]1CN(C)C(=O)Nc1ccc(F)cc1`, the cytotoxicity call was “inactive”.

As for `O=C(O)C=CC=Cc1ccccc1`, the cytotoxicity call was “inactive”.

As for `C[C@@H]1CN([C@H](C)CO)C(=O)c2cc(NC(=O)c3ccncc3)ccc2O[C@H]1CN(C)Cc1ccc2c(c1)OCO2`, the cytotoxicity call is “inactive”.

For `C[C@@H]1CCCCO[C@@H](CN(C)S(=O)(=O)c2ccccc2)[C@H](C)CN([C@H](C)CO)C(=O)c2cc(NC(=O)Nc3ccc(F)cc3)ccc2O1`, the cytotoxicity call is “inactive”.

On to `Cc1ccc(S(=O)(=O)N(C)C[C@H]2Oc3cc(C#Cc4ccncc4)ccc3S(=O)(=O)N([C@H](C)CO)C[C@H]2C)cc1`, for which the cytotoxicity call was “active”.

`C[C@H](CO)N1C[C@H](C)[C@@H](CN(C)C(=O)Nc2ccc(C(F)(F)F)cc2)OCCCC[C@H](C)Oc2ccc(NC(=O)Cc3ccccc3)cc2C1=O`: the cytotoxicity call is “inactive”.

In the case of `C[C@H]1CN([C@@H](C)CO)C(=O)c2cc(NC(=O)Nc3ccc4c(c3)OCO4)ccc2O[C@H]1CN(C)Cc1ccc(C(F)(F)F)cc1`, the cytotoxicity call was “inactive”.

`Cn1c(Nc2ccc(C(F)(F)F)cc2)nc2cc(Oc3ccnc(-c4ncc(C(F)(F)F)[nH]4)c3)ccc21`: the cytotoxicity call is “active”.

Turning to `Oc1ccc(O)cc1`, the cytotoxicity call was “active”.

As to `CCCNC(=O)COc1cccc([C@@H](CCc2ccc(OC)c(OC)c2)OC(=O)[C@@H]2CCCCN2C(=O)C(=O)C(C)(C)CC)c1`, the cytotoxicity call is “active”.

For the molecule `CCCNC(=O)Nc1ccc2c(c1)OC[C@H](C)N(C(=O)C1CCOCC1)C[C@@H](C)[C@@H](OC)CN(C)C2=O`, the cytotoxicity call is “inactive”.

In the case of `C[C@@H]1CN([C@H](C)CO)C(=O)c2cccc(NS(=O)(=O)c3cn(C)cn3)c2O[C@@H]1CN(C)S(C)(=O)=O`, the cytotoxicity call is “inactive”.

With `COc1cccc(CN(C)C[C@@H]2OCc3ccccc3-c3c(n(C)c4ccccc34)C(=O)N([C@@H](C)CO)C[C@@H]2C)c1`, the cytotoxicity call was “inactive”.

Regarding `Cc1ccc(S(=O)(=O)N(C)C[C@@H]2OCCCC[C@@H](C)Oc3ccc(NC(=O)Nc4ccc5c(c4)OCO5)cc3C(=O)N([C@@H](C)CO)C[C@@H]2C)cc1`, the cytotoxicity call was “inactive”.

In the case of `C[C@H]1CN([C@@H](C)CO)C(=O)Cc2cc(NC(=O)Nc3ccc(C(F)(F)F)cc3)ccc2O[C@@H]1CN(C)Cc1ccc(C(F)(F)F)cc1`, the cytotoxicity call is “inactive”.

As for `COc1ccc(S(=O)(=O)N(C)C[C@@H]2Oc3ccc(NS(=O)(=O)c4c(C)noc4C)cc3C(=O)N([C@H](C)CO)C[C@@H]2C)cc1`, the cytotoxicity call is “active”.

`COc1ccc2c3c([nH]c2c1)[C@@H](CO)N(C[C@]13CCN(CC1)Cc1ccccc1OC)C(=O)Nc1ccc(cc1)F`: the cytotoxicity call was “active”.

`Cc1noc(C)c1NC(=O)N(C)C[C@H]1Oc2ncc(C#CCC(C)C)cc2C(=O)N([C@@H](C)CO)C[C@@H]1C`: the cytotoxicity call is “inactive”.

Take `CC(C)NC(=O)N(C)C[C@H]1Oc2c(NC(=O)NC3CCCCC3)cccc2C(=O)N([C@@H](C)CO)C[C@H]1C`: the cytotoxicity call is “inactive”.

As for `CC(C)NC(=O)N(C)C[C@H]1Oc2cc(C#Cc3cccc(F)c3)ccc2S(=O)(=O)N([C@@H](C)CO)C[C@H]1C`, the cytotoxicity call is “inactive”.

For `C[C@H](CO)N1C[C@H](C)[C@H](CN(C)C(=O)NC2CCCCC2)Oc2ccc(NC(=O)Cn3cnnn3)cc2CC1=O`, the cytotoxicity call is “inactive”.

For `Cc1ccc(S(=O)(=O)N(C)C[C@@H]2Oc3ccc(NS(=O)(=O)c4ccccc4)cc3C(=O)N([C@H](C)CO)C[C@@H]2C)cc1`, the cytotoxicity call was “inactive”.

In the case of `C[C@@H]1CN([C@@H](C)CO)C(=O)Cc2cc(NC(=O)Cn3cnnn3)ccc2O[C@H]1CN(C)S(=O)(=O)c1ccccc1`, the cytotoxicity call is “inactive”.

For the molecule `CCCNC(=O)N1C[C@@H](O)COC[C@H]2O[C@@H](CC(=O)NCCCN3CCOCC3)CC[C@@H]21`, the cytotoxicity call is “inactive”.

Take `C[C@@H]1CN([C@@H](C)CO)S(=O)(=O)c2ccc(C#Cc3ccccc3)cc2O[C@H]1CN(C)S(C)(=O)=O`: the cytotoxicity call is “inactive”.

Turning to `C[C@@H]1CCCCO[C@H](CN(C)Cc2ccccc2)[C@@H](C)CN([C@H](C)CO)C(=O)c2cc(NC(=O)Cc3ccccc3)ccc2O1`, the cytotoxicity call was “inactive”.

For the molecule `C[C@@H]1CCCCO[C@@H](CN(C)CC2CC2)[C@H](C)CN([C@@H](C)CO)C(=O)c2cc(NC(=O)Nc3ccccc3)ccc2O1`, the cytotoxicity call was “inactive”.

As to `CC(C)(C)C(=O)OCOP(=O)(COCCn1cnc2c(N)ncnc21)OCOC(=O)C(C)(C)C` [listing 2 of 2 here], the cytotoxicity call was “active”.

For the molecule `C[C@@H]1CCCCO[C@@H](CN(C)C(=O)Nc2cccc3ccccc23)[C@@H](C)CN([C@@H](C)CO)C(=O)c2cc(N(C)C)ccc2O1`, the cytotoxicity call was “inactive”.

In the case of `C[C@@H]1CN([C@@H](C)CO)C(=O)Cc2cc(NC(=O)Nc3ccc4c(c3)OCO4)ccc2O[C@@H]1CN(C)Cc1ccc(-c2ccccc2)cc1`, the cytotoxicity call is “inactive”.

Turning to `C[C@@H]1CCCCO[C@H](CN(C)C(=O)Nc2ccc(C(F)(F)F)cc2)[C@@H](C)CN([C@@H](C)CO)C(=O)c2cc(NS(=O)(=O)c3cccs3)ccc2O1`, the cytotoxicity call is “active”.
